Compound activity deposited in PubChem BioAssay by Sanford-Burnham Center for Chemical Genomics.
Shown are actives, neighbours in structure and some others; about 4.1% of the full set was active somewhere.
tim23-1 inh: growth inhibitors of tim23-1 mutant yeast, primary screen, luminescence, uHTS. S. cerevisiae tim23-1 growth, BacTiter-Glo luminescence, 24 h. inhibition, % at 20 µM. actives 1.3% (n = 330,000);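 active means growth inhibition of the mutant yeast at or above 50%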;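 further: temperature-sensitive mutant grown at 25 °C; plate controls were DMSO-treated mutant yeast for no effect and medium wells lacking yeast for full effect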
tim10-1 inh: growth inhibitors of tim10-1 mutant yeast, primary screen, luminescence, uHTS; actives 2.2% (n = 330,000); inhibition, % at 20 µM; S. cerevisiae tim10-1 ts strain growth, BacTiter-Glo, 24 h;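 active means inhibition of at least 40%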;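 further: mutant grown at 25 °C; 0% = DMSO wells with yeast and 100% = wells holding no yeast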
NALP3 yeast inh: NALP3 inflammasome inhibitors in reconstituted yeast, primary screen, luminescence, uHTS. Yeast reconstituted NLRP3/ASC/caspase-1, beta-gal luminescence, 24 h. AID 2825, 2010. actives 0.39% (n = 330,000). inhibition, % at 10 µM;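 active means inhibition of 50% or more; inactive means inhibition below 50%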;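 further: plate controls were induced DMSO wells for no effect and uninduced yeast grown without galactose for full effect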
NALP1 inh: NALP1 inflammasome inhibitors in reconstituted yeast, colorimetric, S. cerevisiae, triplicate retest. S. cerevisiae NALP1/ASC/caspase-1 growth, X-gal OD620, 72 h. inhibition, % at 10 µM. actives 0.61% (n = 280,000). AID 2071, 2009; in the data active means inhibition mostly above about 24%, no sharp cut-off; inactive means mostly below about 32%
TIM10 inh: growth inhibitors of isogenic TIM10 control yeast, primary screen, counter-screen for tim10-1 yeast inhibitor project, luminescence, uHTS; S. cerevisiae TIM10 strain growth, BacTiter-Glo luminescence, 24 h; inhibition, % at 10 µM; actives 1.4% (n = 330,000); AID 463195, 2010;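 active means inhibition of 40% or more at the single tested concentration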;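 further: wild-type TIM10 isogenic control strain grown at permissive 25 °C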
NALP3 confirm: NALP3 inhibitors retested in yeast, confirmation, luminescence, single concentration | inhibition, % at 10 µM | shares compounds with NALP3 yeast inh | yeast expressing human NALP3 | actives 81% (n = 1,300); in the data active means inhibition above about 48%
Casp1 ASC ctr: CASP1-PYCARD signaling inhibition in yeast, confirmatory test, counterassay for NLRP3 inhibitor program, one-dose; inhibition, % at 10 µM; actives 66% (n = 1,000); shares compounds with NALP3 yeast inh; yeast expressing Caspase-1-ASC, luminescence counter screen
NALP3 retest: NALP3 inhibitors in yeast, repeat test, confirmation, luminescence, single concentration, retest; shares compounds with NALP3 yeast inh; yeast expressing human NALP3, luminescence read-out; inhibition, % at 10 µM; actives 53% (n = 1,000)
* marks the source's active call; other numbers are inactive results; . = no result shown. Unless noted, no stated cut-off is given here; in the data, active means inhibition above about 50%; inactive means the rest.

SMILES	tim23-1 inh	tim10-1 inh	NALP3 yeast inh	NALP1 inh	TIM10 inh	others
O=c1c2ccccc2[nH]c(=S)n1-c1ccc(Br)cc1	14	4	25	33*	-6
CCCCN(Cc1ccccc1)C1CCN(CCc2ccccc2)CC1	2	-26	31	48*	-4
C[C@]12CCC3C(CC[C@H]4C[C@H](O)CC[C@]34C)C1C[C@@H](O)[C@@H]2O (stereo partly specified)	4	-6	44	.	-8
CCCC1(CCC)C(=O)NC(=Nc2ccccc2)NC1=O	18	17	15	3	-9
CC1(C)CC[C@]2(C)CC[C@]3(C)C4C[C@@H]5OO[C@@]6(O5)C(CCCC6(C)C)[C@]4(C)CC[C@@]3(C)C2C1 (stereo partly specified)	16	21	16	.	6
O=C(Cn1ncn2c(cc3cc(F)ccc32)c1=O)N1CCC2(CC1)OCCO2	9	16	3	2	-6
COC(=O)C1=C(c2ccccc2)C[C@@H]2CC[C@H]1N2C(=O)NC1CCCCC1	14	4	11	.	8
c1cncc(CNC2=NCCCCC2)c1	4	5	17	.	-1
COC(=O)C1=C(c2ccc(OC)c(OC)c2)C[C@@H]2CC[C@H]1N2C(=O)NCCCOC(C)C	9	-4	24	.	5
O=c1c(/C=N/N2CCOCC2)c(O)n(-c2ccccc2)c(=S)n1-c1ccccc1	9	10	12	6	17
COC(=O)C1=C(c2ccc(C(C)=O)cc2)C[C@@H]2CC[C@H]1N2C(=O)NC(C)C	9	1	11	.	-1
Cc1[nH]c2ccccc2c1C(=O)C(=O)N1CC2CC(C1)c1cccc(=O)n1C2 (stereo unspecified)	-2	5	-2	28	2
C[C@]12CCC3C(CC[C@H]4C[C@H](O)CC[C@]34C)C1C[C@H](O)[C@@H]2O (stereo partly specified)	31	5	51*	.	0	NALP3 confirm=50*
O=C1NC(=S)N(Cc2ccco2)C(=O)/C1=C\c1cccs1	.	.	.	7	.
C[C@]12CCC3C(CC[C@H]4C[C@@H](O)CC[C@]34C)C1C[C@H](Br)[C@@H]2O (stereo partly specified)	-28	-108	62*	.	-167	NALP3 confirm=70*
C[C@]12CCC3C(CC[C@H]4CC(=O)CC[C@]34C)C1CCC2=O (stereo partly specified)	-24	-41	61*	.	-44	NALP3 confirm=56*
CC(C)[C@H]1CC2C3CC=C4C[C@@H](O)CC[C@]4(C)C3CC[C@]2(C)[C@H]1O (stereo partly specified)	21	2	53*	.	19	NALP3 confirm=56*
Nc1ccc(N=Nc2ccccc2)cc1	12	18	32	15	4
Fc1ccc(C(OCCN2CCCC2)c2ccc(Br)cc2)cc1 (stereo unspecified)	23	32	42	47*	30
c1cncc(CNC2CCCC2)c1	-4	-1	14	30*	7
C[C@H](O)[C@H]1CC[C@H]2[C@@H]3CCC4=CC(=O)CC[C@]4(C)[C@H]3CC[C@]12C	13	-28	52*	32	-93	NALP3 confirm=73*;Casp1 ASC ctr=42;NALP3 retest=40
C#C[C@]1(O)[C@H](O)CC2C3CC[C@H]4C[C@@H](O)CC[C@]4(C)C3CC[C@@]21C (stereo partly specified)	5	-12	37	.	-8
COc1ccc2oc3c(c2c1)NC(=O)CN=C3c1ccccc1	15	23	13	23*	18
O=c1[nH]c(=S)n(Cc2ccc(F)cc2)c(O)c1/C=N/N1CCCCCC1	0	20	8	46*	-1
Cc1ccc(Cn2nnnc2CN2CCC(n3nnc4cc(C(F)(F)F)ccc43)CC2)cc1	18	36	14	20	33
SMILES	tim23-1 inh	tim10-1 inh	NALP3 yeast inh	NALP1 inh	TIM10 inh	others
CN(C)[C@@H]1C(=O)C(C(N)=O)=C(O)[C@@]2(O)C(=O)C3=C(O)c4c(O)ccc(Cl)c4[C@@](C)(O)C3C[C@@H]12 (stereo partly specified)	.	.	.	132*	.
CCCCCCCCCCCCCCCC[N+](C)(C)C	44	-15	60*	.	29	NALP3 confirm=53*;Casp1 ASC ctr=55*;NALP3 retest=59*
COC1=C(OC)[C@]23CCc4ccc(OC)c(OC)c4[C@]2(CCN3C)CC1=O	17	13	-4	.	2
CCOc1cccc(CNCCc2c(C)[nH]c3ccc(OC(F)(F)F)cc23)c1O	-8	8	9	33	-2
Cn1c(O)c(/C=N/N2CCOCC2)c(=O)n(-c2ccccc2)c1=S	8	0	8	37*	13
CCOC(=O)C1=C(N)OC2=C(C(=O)CCC2)[C@]12C(=O)N(CC(N)=O)c1ccccc12	-2	-10	-10	36*	9
C[C@]12CC[C@H](O)CC1=CC[C@@H]1[C@@H]2CC[C@@]2(C)[C@H]1CC[C@]2(C)O	22	35	59*	.	19	NALP3 confirm=67*;Casp1 ASC ctr=59*;NALP3 retest=47
O=C(O)c1c[nH]c2ccc(S(=O)(=O)N(CCCl)CCCl)cc12	-2	3	8	40*	8
O=C(CCN1CCOCC1)NCC(=O)Nc1ccc(Br)cc1C(=O)c1ccccc1	18	-4	4	19	9
C[C@]1(O)CCC2C3CC[C@@H]4CC(=O)CC[C@]4(C)C3CC[C@@]21C (stereo partly specified)	27	-1	55*	.	-12	NALP3 confirm=69*;Casp1 ASC ctr=68*;NALP3 retest=42
COc1ccc(C(=O)C(Cc2ccccc2)N(C)C)cc1 (stereo unspecified)	19	22	56*	40	-4	NALP3 confirm=72*;Casp1 ASC ctr=44;NALP3 retest=39
NC(=O)c1ccc(OCCC(O)N2CC=C(c3ccc(F)cc3)CC2)cc1 (stereo unspecified)	-49	-20	15	.	-12
C[C@]12C[C@H](O)[C@@H](O)CC1=CCC1C2CC[C@@]2(C)C1CC[C@@H]2O (stereo partly specified)	13	2	55*	.	-6	NALP3 confirm=66*
CC(N)C(=O)OC(C)(C)Cc1ccc(Cl)cc1 (stereo unspecified)	11	12	69*	.	14	NALP3 confirm=56*;Casp1 ASC ctr=48;NALP3 retest=56*
CCOc1cc2c(cc1OCC)-n1cccc1C(c1cccc(OCC)c1O)NC2 (stereo unspecified)	27	36	31	26	18
